The text below walks through data of PubChem BioAssay (EPA / NIEHS).

Values joined by “and” are separate entries in the source; they are usually repeats but may differ in a detail not shown here. Equal values may be shown once. Inconclusive results are not listed. Some compounds were tested as several samples or in several runs, with calls that do not always agree. Active and inactive are the calls of the source. The calls were made as follows: active = hit-call score of the fitted dose curve at least 0.9, where 1 is the maximum; inconclusive = response in the unintended direction; inactive = score below 0.9.

Chain of Nuclear receptor subfamily 1 group I member 2 (Homo sapiens) (O75469 whole entry, looked up, the tested form may be a part): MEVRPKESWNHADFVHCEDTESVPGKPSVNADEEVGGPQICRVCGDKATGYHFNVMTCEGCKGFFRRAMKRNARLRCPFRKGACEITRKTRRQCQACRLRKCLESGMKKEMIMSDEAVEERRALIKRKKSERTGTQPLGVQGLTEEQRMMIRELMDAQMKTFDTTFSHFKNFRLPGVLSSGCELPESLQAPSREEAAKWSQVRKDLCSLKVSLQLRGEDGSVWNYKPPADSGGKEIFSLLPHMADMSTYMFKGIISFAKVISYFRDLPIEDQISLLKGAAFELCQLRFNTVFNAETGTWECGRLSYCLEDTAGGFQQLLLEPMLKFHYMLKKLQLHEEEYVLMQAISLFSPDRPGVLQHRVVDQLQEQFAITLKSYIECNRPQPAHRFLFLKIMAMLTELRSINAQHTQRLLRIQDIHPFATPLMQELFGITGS

In this assay the target is Nuclear receptor subfamily 1 group I member 2 (Homo sapiens) (UniProt O75469). Kind of assay: ATG_PXR_TRANS: Attagene TRANS-FACTORIAL HepG2 Assay for human Pregnane X Receptor (PXR) (AID 2283008). The essentials:
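Fluorescence intensity of FAM-labelled, HpaI-digested reporter amplicons, separated by capillary electrophoresis, quantifies induction. HepG2 cells with PXR-Gal4 trans-reporter system were exposed 24 h; DMSO defines baseline.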
The term AC50 denotes the concentration giving half of the maximal activity seen. With `CCN(CC)CCNc1ccc(CNC=O)c2sc3ccc(OC)cc3c(=O)c12`, the concentration at half-maximal activity (AC50) is 0.228 µM (active).
As for `COc1cc(CCC(=O)CC(=O)CCc2ccc(O)c(OC)c2)ccc1O`, the half-maximal activity concentration (AC50) is 5.26 µM (active).
In the case of `Cc1oc(-c2ccccc2)nc1CCOc1ccc(C[C@H](Nc2ccccc2C(=O)c2ccccc2)C(=O)O)cc1`, the AC50 is 9.25 µM (active).
As to `O=C(O)Cc1cc(I)c(Oc2cc(I)c(O)c(I)c2)c(I)c1`, the AC50 was 13 µM (active) and the outcome was inactive.
Take `CCc1ccc(CCOc2ccc(CC3SC(=O)NC3=O)cc2)nc1` (configuration not stated): the AC50 was 3.89 µM (active) and the compound was classed as inactive.
In the case of `C=C(C)C(=O)OCCC(F)(F)C(F)(F)C(F)(F)C(F)(F)C(F)(F)C(F)(F)F`, the compound was classed as inactive.
Consider `CCCCCCCCCCCCCCCS(=O)(=O)Oc1ccccc1`, for which the AC50 was 1.21 µM (active).
`CC#C[C@]1(O)CC[C@H]2[C@@H]3CCC4=CC(=O)CCC4=C3[C@@H](c3ccc(N(C)C)cc3)C[C@@]21C`: the concentration at half-maximal activity (AC50) is 777 nM (active) and 356 nM (active) and 928 nM (active); the outcome was inactive.
On to `CN1CCN(c2ccccc2/C=C2\SCCN(c3ccc(Cl)c(Cl)c3)C2=O)CC1`, for which the AC50 was 3.7 µM (active).
In the case of `COC(=O)CCCCC(=O)OC`, the call was inactive.
Take `FC(F)(I)C(F)(F)C(F)(F)C(F)(F)C(F)(F)C(F)(F)I`: the AC50 was 33.4 µM (active).
For the compound `CCCCCCCC(=O)O`, the outcome was inactive.
On to `CC(C)(C)c1cc(C(C)(C)C)c(O)c(C(C)(C)C)c1`, for which the call was inactive.
For `CCCOc1sc(C(=O)N2CCC(c3cc(CN)ccc3F)CC2)c(C)c1Br`, the result was inactive.
As for `c1ccc2c(c1)Cc1ccccc1-2`, the compound was called inactive.
Same read-out and setting: with `CC(O)C(=O)O` (configuration not stated) the entry was “inactive”.
On to `O=C(/C=C/c1ccc(O)cc1)CC(=O)/C=C/c1ccc(O)cc1`, for which the compound was classed as inactive.
With `CCCCCCC(=O)O`, the compound was classed as inactive.
With `CC(C)(C)CC(C)(C)c1ccc(O)c(-n2nc3ccccc3n2)c1`, the concentration at half-maximal activity (AC50) was 3.65 µM (active).
On to `C[C@@H]1C[C@H]2[C@@H]3CCC4=CC(=O)C=C[C@]4(C)[C@@]3(F)[C@@H](O)C[C@]2(C)[C@@]1(O)C(=O)COP(=O)(O)O`, for which the outcome was inactive.
For the compound `O=C1OC2(c3ccccc31)c1cc(Br)c(O)c(Br)c1Oc1c2cc(Br)c(O)c1Br`, the AC50 was 8.91 µM (active) and the call was inactive.
Turning to `CCCCCCCCC(=O)O`, the outcome was inactive.
Consider `CN1CCC[C@H]1c1cccnc1`, for which the result was inactive.
For `c1ccc2cc3c(ccc4ccccc43)cc2c1`, the call was inactive.
`O=c1c(-c2ccc(O)cc2)coc2cc(O)ccc12`: the compound was called inactive.
As for `CCCCCCCCCCCCN1CCCC1=O`, the concentration at half-maximal activity (AC50) is 9.09 µM (active).
On to `c1ccc2c(c1)ccc1ccccc12`, for which the result was inactive.
For `CCCCC[C@H](O)CC(=O)CCc1ccc(O)c(OC)c1`, the AC50 was 27.6 µM (active).
